Assay results from PubChem BioAssay (NCI).
Compounds without any hit were thinned out: in the full panel of roughly 79,000, 15% have a hit. Calls of active or inactive are those of the source. Cut-off read from the data, not from the text of the source: active = growth inhibition above about 70%; inactive = the rest.

Assay: NCI Yeast Anticancer Drug Screen. Data for the mec2-1 strain (AID 157)
Settings: S. cerevisiae mec2-1 strain, at 5.0 µM (retest, dose inferred, filed as 0.5), hits give high values
Summary of the method: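 Each compound was tested on mec2-1 yeast, a strain altered in DNA damage repair or cell cycle control. Growth inhibition is reported relative to vehicle.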

SMILES | growth inhibition
CCCCC#C[I+]c1ccccc1 | 46% (inactive)
CCOC(=O)C1C(c2cccc(OC)c2O)c2cc3c(cc2OC1(C)N1CCCC1)OCO3 (stereo not drawn) | 1% (inactive)
Nc1ncnc2nn(C3OC(CO)C(O)C3O)nc12 (stereo not drawn) | 2% (inactive)
Nc1nc(-c2ccc3c(c2)Sc2ccccc2O3)cs1 | 39% (inactive)
O=C1C=CC(Nc2cccc([N+](=O)[O-])c2)C1Nc1cccc([N+](=O)[O-])c1 (stereo not drawn) | 16% (inactive)
O=C(CC(=O)c1ccccc1)CC(=O)c1ccccc1 | 24% (inactive)
Fc1ccc(CSC(=S)Nc2ccc(Br)cc2)cc1 | 8% (inactive)
Cc1cc([N+](=O)[O-])c2nnnn2c1 | 2% (inactive)
CN(c1ccc(C(N)=O)cc1)c1c(O)c2ccccc2[nH]c1=O | -1% (inactive)
O=C(/C=C\c1cccc2ccccc12)c1ccccn1 | 4% (inactive)
COc1ccc2c(c1)CCc1c(CO)c(COC(=O)NC(C)C)n(C)c1-2 | 98% (active)
O=C1CC(O)CC(=O)C1=C(O)CCCCCCCCCCc1ccccc1 (stereo not drawn) | 25% (inactive)
CC1CCN(CCCOC(=O)c2ccccc2)CC1 | 13% (inactive)
Cc1ccc(S(=O)(=O)OC2COC3C(OS(=O)(=O)c4ccc(C)cc4)COC23)cc1 (stereo not drawn) | -7% (inactive)
Cc1nn(C(=S)S)c(C)c1N=Nc1cccc(F)c1 | -1% (inactive)
O=C1C(=Cc2ccccc2O)N=C(c2ccccc2)N1n1c(-c2ccccc2)nc2ccccc2c1=O | -3% (inactive)
O=C1/C(=C/c2ccccc2)CNC/C1=C\c1ccccc1 | 26% (inactive)
Cc1cc(Br)c(P(=O)(O)O)cc1[N+](=O)[O-] | -7% (inactive)
Oc1cc(Cc2ccccc2)c(Cc2ccccc2)cc1O | -26% (inactive)
O=S1(=O)CCN(c2ccccc2CC(c2c[nH]c3ccccc23)c2c[nH]c3ccccc23)CC1 | -5% (inactive)

SMILES | growth inhibition
CCCCCC(O)C(C)CO (stereo not drawn) | -2% (inactive)
Cc1cc(=O)c2cc(N=Cc3ccc([N+](=O)[O-])o3)ccc2o1 | -10% (inactive)
CN(C)C(=S)/N=c1\ssc(=S)n1Cc1ccco1 | 0% (inactive)
O=[N+]([O-])c1ccc2nc(Nc3ccccc3)c(Nc3ccccc3)nc2c1 | 1% (inactive)
CC(=O)NC(CCC(=O)O)C(=O)O.[NH-]C1CCCCC1[NH-].[Pt+2] (stereo not drawn) | 99% (active)
CC(=O)Oc1c2c(c(C)c3ccccc13)C(=O)c1cccnc1C2=O | 6% (inactive)
C=C1C(=O)OC2C(C)C3C=CC(=O)[C@@]3(C)C(OC(=O)/C(C)=C/C)C1[C@@H]2OC(C)=O (stereo partly drawn) | 16% (inactive)
O=C(O)/C=C/c1ccc2c(c1)CC1(Cc3ccccc3C1)C2 | 40% (inactive)
C(=C\c1ccc(-[n+]2nc(-c3ccccc3)nn2-c2ccccc2)cc1)/c1ccccc1 | 81% (active)
O=CC(O)C(O)C(O)C(O)C(=O)NCCCCCCCCCCCCNC(=O)C(O)C(O)C(O)C(O)C=O (stereo not drawn) | 20% (inactive)
CCCCCCCCCCN(CCCCCCCCCC)CC(O)c1cc(-c2ccccc2)nc2ccccc12 (stereo not drawn) | -2% (inactive)
CC1(C)C(=O)C(C(Cl)(Cl)Cl)=C(Cl)C(=O)C1(Cl)Cl | 27% (inactive)
Cc1cccc2c1CC1(C2)Cc2c(C)cccc2C1=O (stereo not drawn) | -30% (inactive)
Oc1c(Cl)cc(C(c2cc(Cl)c(O)c(Cl)c2)C(c2cc(Cl)c(O)c(Cl)c2)c2cc(Cl)c(O)c(Cl)c2)cc1Cl | 99% (active)
Cc1ccc(S(=O)(=O)NC(Cc2ccccc2)C(=O)CCl)cc1 (stereo not drawn) | 66% (inactive)
CCOC(=O)/C(C#N)=C/c1coc2cc(C)cc(C)c2c1=O | 2% (inactive)
CN(C)/N=C\C1CC=CCC1 (stereo not drawn) | -46% (inactive)
NCC(=O)N/N=C/c1ccc([N+](=O)[O-])o1 | 4% (inactive)
CCc1cc(CC)c(-c2ccco2)c(COC(=O)NC)c1 | -3% (inactive)

Same assay, conditions: S. cerevisiae mec2-1 strain, at 50.0 µM (retest, dose inferred, filed as 5.0), hits give high values

SMILES | growth inhibition
CCCCC#C[I+]c1ccccc1 | 46% (inactive)
CCOC(=O)C1C(c2cccc(OC)c2O)c2cc3c(cc2OC1(C)N1CCCC1)OCO3 (stereo not drawn) | 15% (inactive)
Nc1ncnc2nn(C3OC(CO)C(O)C3O)nc12 (stereo not drawn) | 6% (inactive)
Nc1nc(-c2ccc3c(c2)Sc2ccccc2O3)cs1 | 100% (active)
O=C1C=CC(Nc2cccc([N+](=O)[O-])c2)C1Nc1cccc([N+](=O)[O-])c1 (stereo not drawn) | -9% (inactive)
O=C(CC(=O)c1ccccc1)CC(=O)c1ccccc1 | 85% (active)
Fc1ccc(CSC(=S)Nc2ccc(Br)cc2)cc1 | 99% (active)
Cc1cc([N+](=O)[O-])c2nnnn2c1 | 28% (inactive)
CN(c1ccc(C(N)=O)cc1)c1c(O)c2ccccc2[nH]c1=O | 48% (inactive)
O=C(/C=C\c1cccc2ccccc12)c1ccccn1 | 97% (active)
COc1ccc2c(c1)CCc1c(CO)c(COC(=O)NC(C)C)n(C)c1-2 | 91% (active)
O=C1CC(O)CC(=O)C1=C(O)CCCCCCCCCCc1ccccc1 (stereo not drawn) | 39% (inactive)
CC1CCN(CCCOC(=O)c2ccccc2)CC1 | 56% (inactive)
Cc1ccc(S(=O)(=O)OC2COC3C(OS(=O)(=O)c4ccc(C)cc4)COC23)cc1 (stereo not drawn) | 4% (inactive)
Cc1nn(C(=S)S)c(C)c1N=Nc1cccc(F)c1 | 18% (inactive)
O=C1C(=Cc2ccccc2O)N=C(c2ccccc2)N1n1c(-c2ccccc2)nc2ccccc2c1=O | 22% (inactive)
O=C1/C(=C/c2ccccc2)CNC/C1=C\c1ccccc1 | 97% (active)
Cc1cc(Br)c(P(=O)(O)O)cc1[N+](=O)[O-] | -3% (inactive)
Oc1cc(Cc2ccccc2)c(Cc2ccccc2)cc1O | 98% (active)
O=S1(=O)CCN(c2ccccc2CC(c2c[nH]c3ccccc23)c2c[nH]c3ccccc23)CC1 | 73% (active)

SMILES | growth inhibition
CCCCCC(O)C(C)CO (stereo not drawn) | -3% (inactive)
Cc1cc(=O)c2cc(N=Cc3ccc([N+](=O)[O-])o3)ccc2o1 | 23% (inactive)
CN(C)C(=S)/N=c1\ssc(=S)n1Cc1ccco1 | -8% (inactive)
O=[N+]([O-])c1ccc2nc(Nc3ccccc3)c(Nc3ccccc3)nc2c1 | 95% (active)
CC(=O)NC(CCC(=O)O)C(=O)O.[NH-]C1CCCCC1[NH-].[Pt+2] (stereo not drawn) | 99% (active)
CC(=O)Oc1c2c(c(C)c3ccccc13)C(=O)c1cccnc1C2=O | 5% (inactive)
C=C1C(=O)OC2C(C)C3C=CC(=O)[C@@]3(C)C(OC(=O)/C(C)=C/C)C1[C@@H]2OC(C)=O (stereo partly drawn) | 95% (active)
O=C(O)/C=C/c1ccc2c(c1)CC1(Cc3ccccc3C1)C2 | 90% (active)
C(=C\c1ccc(-[n+]2nc(-c3ccccc3)nn2-c2ccccc2)cc1)/c1ccccc1 | 100% (active)
O=CC(O)C(O)C(O)C(O)C(=O)NCCCCCCCCCCCCNC(=O)C(O)C(O)C(O)C(O)C=O (stereo not drawn) | 27% (inactive)
CCCCCCCCCCN(CCCCCCCCCC)CC(O)c1cc(-c2ccccc2)nc2ccccc12 (stereo not drawn) | 34% (inactive)
CC1(C)C(=O)C(C(Cl)(Cl)Cl)=C(Cl)C(=O)C1(Cl)Cl | 96% (active)
Cc1cccc2c1CC1(C2)Cc2c(C)cccc2C1=O (stereo not drawn) | 78% (active)
Oc1c(Cl)cc(C(c2cc(Cl)c(O)c(Cl)c2)C(c2cc(Cl)c(O)c(Cl)c2)c2cc(Cl)c(O)c(Cl)c2)cc1Cl | 98% (active)
Cc1ccc(S(=O)(=O)NC(Cc2ccccc2)C(=O)CCl)cc1 (stereo not drawn) | 99% (active)
CCOC(=O)/C(C#N)=C/c1coc2cc(C)cc(C)c2c1=O | 97% (active)
CN(C)/N=C\C1CC=CCC1 (stereo not drawn) | -51% (inactive)
NCC(=O)N/N=C/c1ccc([N+](=O)[O-])o1 | 17% (inactive)
CCc1cc(CC)c(-c2ccco2)c(COC(=O)NC)c1 | 64% (inactive)
